Test results taken from PubChem BioAssay AID434970 (Sanford-Burnham Center for Chemical Genomics, 2010).
The whole screen tested about 11,000 compounds, of which about 310 (2.8%) were called active. Rule as the data show it: active = activity change below about -85%; inactive = the rest. The list comes from a sample in which actives are over-represented; it also holds similar structures and randomly drawn compounds.

The molecules below were run on intestinal alkaline phosphatase [Mus musculus] (assay: mouse intestinal phosphatase enzyme activation – biochemical, luminescence, single concentration, confirmation (AID 434970)). Conditions: purified mouse IAP, CDP-Star luminescence, 30 min, at 10 µM; activation factor: measured here: IAP activation factor, stronger effect = higher value; activity change, negative = activation: stronger effect = lower value.
For `O=C(Nc1cccc(-c2cccc(F)c2)c1)C1CCN(Cc2ccc(CO)o2)CC1`, the activation factor was 1.64 and the activity change, negative = activation was -64.3% (inactive). In the case of `O=C(CC1Sc2ccccc2NC1=O)OCC(=O)N1CCc2ccccc21` (stereo not drawn), the activation factor is reported as 1.11 and the activity change, negative = activation is reported as -10.6% (inactive). In the case of `CC(C)c1ccc(NC(=O)NC2CCN(CC(=O)Nc3cccc4ccccc34)CC2)cc1`, the activation factor is reported as 3.72 and the activity change, negative = activation is reported as -272% (active). With `O=C(Nc1ccccc1)Nc1nc(-c2ccc(F)cc2)cs1` the activation factor was 1.62 and the activity change, negative = activation was -62.5% (inactive). In the case of `Cc1cc(C)c(CN2CCN(C(=O)Cn3cnc(C(=O)Nc4ccc(C)c(C)c4)n3)CC2)c(C)c1`, the activation factor is reported as 1.13 and the activity change, negative = activation is reported as -13.2% (inactive). In the case of `Cc1cc(NCCCn2ccnc2)n2c(nc3ccccc32)c1C#N`, the activation factor is reported as 1.02 and the activity change, negative = activation is reported as -2.25% (inactive). In the case of `O=C(Cc1ccccc1)NNC(=O)Nc1cccc(Cl)c1`, the activation factor is reported as 0.911 and the activity change, negative = activation is reported as 8.85% (inactive). For `N#Cc1c2c(c(NCc3cccnc3)n3c1nc1ccccc13)CCC2`, the activation factor was 0.779 and the activity change, negative = activation was 22.1% (inactive). For `CCOc1ccc(NC(=O)Nc2cc(C)ccc2OC)cc1`, the activation factor was 1.16 and the activity change, negative = activation was -15.9% (inactive). `FC(F)Oc1ccc(NC(=S)NCc2ccccc2)cc1Cl` was tested, and the activation factor was 1.34 and the activity change, negative = activation was -34.3% (inactive). `COc1cc(OC)c2c(-c3cccc(-c4ccc(OC(F)(F)F)cc4)c3)cc(=O)oc2c1` was tested, and the activation factor was 0.834 and the activity change, negative = activation was 16.6% (inactive). `S=C(NCc1ccccc1)NC1CCSc2ccccc21` (stereo not drawn) was tested, and the activation factor was 2.51 and the activity change, negative = activation was -151% (active). `COc1ccc(/C=N/NC(=O)c2cc(-c3ccccc3OC)nc3ccccc23)cc1COC(C)=O` was tested, and the activation factor was 0.929 and the activity change, negative = activation was 7.05% (inactive). For `Cc1cccc(NC(=O)NC2CCCCCCC2)c1`, the activation factor was 2.45 and the activity change, negative = activation was -145% (active). With `C#CCOCCOCCOCCNc1nc(N2CCN(C(=O)CCCCCCCCCCNC(=O)Cn3cc(CCCCCN)nn3)CC2)nc(N2CCN(C(=O)CCCCCCCCCCNC(=O)[C@H]([C@@H](C)CC)n3cc(CCCCN=C(N)N)nn3)CC2)n1` the activation factor was 10 and the activity change, negative = activation was -904% (active). In the case of `CCCNC(=O)c1csc2c1CCCCC2`, the activation factor is reported as 0.955 and the activity change, negative = activation is reported as 4.55% (inactive). For `COc1ccccc1C(=O)Nc1ccc(CN2CCCCC2)cc1`, the activation factor was 0.94 and the activity change, negative = activation was 6% (inactive). With `COc1ccc2c(c1OC)C(=O)N(c1ccc(C)c(C)c1)C2=O` the activation factor was 0.976 and the activity change, negative = activation was 2.45% (inactive). With `COc1ccc(CCn2c(C)cc(C(=O)CSc3nnc(N)s3)c2C)cc1` the activation factor was 0.959 and the activity change, negative = activation was 4.1% (inactive). For `Cc1cc(C)c(NC(=S)NC(NC(=O)c2ccccc2)C(Cl)(Cl)Cl)c(C)c1` (stereo not drawn), the activation factor was 1.28 and the activity change, negative = activation was -28.3% (inactive). `CC(NC(=O)Nc1ccc(Cl)cc1)c1ccc2c(c1)OCO2` (stereo not drawn) was tested, and the activation factor was 2.53 and the activity change, negative = activation was -153% (active). With `O=C(CCCC(=O)N(CC(=O)NC1CCCCC1)Cc1ccccc1)Nc1ccccn1` the activation factor was 1.16 and the activity change, negative = activation was -15.6% (inactive). For `O=C(NNc1cccc(Cl)n1)Nc1ccccc1`, the activation factor was 0.964 and the activity change, negative = activation was 3.55% (inactive). In the case of `CN(C)S(=O)(=O)n1cnc(-c2ccccc2)c1-c1ccccc1`, the activation factor is reported as 1.06 and the activity change, negative = activation is reported as -5.85% (inactive). For `Cc1ccc(NC(=O)Cn2cccc2)c(C)c1`, the activation factor was 1.01 and the activity change, negative = activation was -1.25% (inactive). For `O=C(c1cccs1)n1nc(-c2ccccc2)nc1NCc1ccco1`, the activation factor was 0.857 and the activity change, negative = activation was 14.4% (inactive). In the case of `CC(C)CCNC(=O)NC(=O)CSc1nnc(COc2ccccc2Cl)o1`, the activation factor is reported as 1.04 and the activity change, negative = activation is reported as -4.3% (inactive). In the case of `O=C(Nc1cccc(F)c1)NC1CCCCCCC1`, the activation factor is reported as 2.42 and the activity change, negative = activation is reported as -142% (active). With `COc1cc2oc(=O)cc(-c3ccc(-c4ccc(F)c(Cl)c4)cc3)c2c(OC)c1OC` the activation factor was 0.913 and the activity change, negative = activation was 8.7% (inactive). For `COc1ccccc1NC(=S)NCCC(c1ccccc1)c1ccccc1`, the activation factor was 1.39 and the activity change, negative = activation was -38.9% (inactive). With `Cc1ccccc1NC(=O)NCCCN1CCN(c2ccccc2)CC1` the activation factor was 1.27 and the activity change, negative = activation was -27.2% (inactive). With `O=C(NCc1cccs1)C(NS(=O)(=O)c1cccc2nsnc12)c1ccccc1` (stereo not drawn) the activation factor was 0.974 and the activity change, negative = activation was 2.65% (inactive). For `COc1ccc(Cl)cc1NC(=O)CN1CCC(n2nnc3ccccc32)CC1`, the activation factor was 0.96 and the activity change, negative = activation was 4.05% (inactive). `CN(C)CCCNC(=O)C[C@H]1C[C@H](C(=O)N2CCCCC2)[C@@]2(CCc3ccccc3)c3[nH]c4cc(-c5ccco5)ccc4c3CCN2C1=O` was tested, and the activation factor was 1.28 and the activity change, negative = activation was -28.4% (inactive). For `CCOC(=O)c1ccc(NC(=O)NC2CC3CCC(C2)N3Cc2nnnn2C(C)(C)C)cc1` (stereo not drawn), the activation factor was 1.46 and the activity change, negative = activation was -45.8% (inactive). With `CCCCCOc1ccc(C(=O)CCC(=O)NNC(=O)c2ccncc2)cc1` the activation factor was 3.52 and the activity change, negative = activation was -252% (active). In the case of `CC(C)CC(=O)NC(NC(=S)Nc1sc2c(c1C#N)CCCC2)C(Cl)(Cl)Cl` (stereo not drawn), the activation factor is reported as 0.587 and the activity change, negative = activation is reported as 41.3% (inactive). `C=C(C)c1cccc(C(C)(C)NC(=O)NCC2COCCO2)c1` (stereo not drawn) was tested, and the activation factor was 1.09 and the activity change, negative = activation was -9.1% (inactive). `O=C1CC(c2nc3ccccc3[nH]2)CN1c1ccccc1` (stereo not drawn) was tested, and the activation factor was 0.951 and the activity change, negative = activation was 4.9% (inactive). For `O=C(Nc1cccc(C(F)(F)F)c1)Nc1ccc(N2CCCC2)c(S(=O)(=O)Nc2ccccc2Cl)c1`, the activation factor was 1.67 and the activity change, negative = activation was -66.9% (inactive). `O=C(Nc1ccc(S(=O)(=O)N2CCOCC2)cc1)C1CCCCC1` was tested, and the activation factor was 0.984 and the activity change, negative = activation was 1.6% (inactive). With `O=C(Cc1ccc(Cl)cc1)Nc1cccc(S(=O)(=O)N2CCCCC2)c1` the activation factor was 1.4 and the activity change, negative = activation was -40.2% (inactive). `C=CCN1C2CCCC1CC(NC(=O)Nc1cccc(C(C)=O)c1)C2` (stereo not drawn) was tested, and the activation factor was 0.972 and the activity change, negative = activation was 2.8% (inactive). With `S=C(Nc1ccc(Cl)c(Cl)c1)NC1CCCCC1` the activation factor was 1.9 and the activity change, negative = activation was -90.1% (inactive). With `CC(=O)Nc1ccc(NS(C)(=O)=O)cc1` the activation factor was 0.891 and the activity change, negative = activation was 10.9% (inactive). In the case of `CCOC(=O)C1=CN(Cc2ccco2)S(=O)(=O)N(CC)C1c1cccc(OC)c1` (stereo not drawn), the activation factor is reported as 1.02 and the activity change, negative = activation is reported as -1.7% (inactive). In the case of `O=C(O)[C@H]1CC=C[C@H]2CCN(Cc3ccc(Cl)c(Cl)c3)C(=O)[C@@H]12`, the activation factor is reported as 1.05 and the activity change, negative = activation is reported as -5.25% (inactive). With `CCCC1C2C(=O)N(c3ccccc3OCC)C(=O)C2ON1c1ccccc1` (stereo not drawn) the activation factor was 1.1 and the activity change, negative = activation was -9.6% (inactive). With `CCC(C)NC(=O)Nc1ccc2c(c1)N(C)C(=O)c1ccccc1S2` (stereo not drawn) the activation factor was 2 and the activity change, negative = activation was -100% (active). For `COc1ccc(Cl)cc1C(=O)Nc1ccc2c(c1)OCO2`, the activation factor was 1.1 and the activity change, negative = activation was -10.2% (inactive). In the case of `COc1cccc(NC(=O)NC2CCCc3ccccc32)c1` (stereo not drawn), the activation factor is reported as 2.74 and the activity change, negative = activation is reported as -174% (active). In the case of `Cc1ccccc1NC(=S)NC(NC(=O)c1ccccc1C)C(Cl)(Cl)Cl` (stereo not drawn), the activation factor is reported as 2.07 and the activity change, negative = activation is reported as -107% (active). With `CCN(CC)c1ccc(NC(=O)c2cccc(OC)c2)c(C)c1` the activation factor was 0.97 and the activity change, negative = activation was 3.05% (inactive). `CCCn1ncc(CN2CCC(C(=O)Nc3cccc(-c4cccc(F)c4)c3)CC2)c1C` was tested, and the activation factor was 5.28 and the activity change, negative = activation was -428% (active).
